PubChem BioAssay (NCI)
This is part of a sample that, as a whole, favours compounds with a hit. Of some 83,000 tested, about 20% had one in any assay.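 Activity criterion: percent growth below 10, measured after cells in 96-well plates were exposed to a single compound concentration for 48 hours.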 Values without a mark were called inactive. Calls of active or inactive are those of the source.

Experiments:
Experiment in all cases: NCI-60 one-dose screen, 48 h (100 = growth as untreated, 0 = no growth, -100 = all killed)
Settings in all cases: 10 µM unless noted
NCI-H23 lung = system: NCI-H23 lung
NCI-H226 lung = system: NCI-H226 lung
NCI-H322M lung = system: NCI-H322M lung
HOP-62 NSCLC = system: HOP-62 NSCLC
NCI-H460 lung = system: NCI-H460 lung
HOP-92 NSCLC = system: HOP-92 NSCLC
NCI-H522 lung = system: NCI-H522 lung
A549/ATCC NSCLC = system: A549/ATCC NSCLC
786-0 renal = system: 786-0 renal
COLO 205 colon = system: COLO 205 colon

| Structure (SMILES) | growth (NCI-H23 lung) | growth (NCI-H226 lung) | growth (NCI-H322M lung) | growth (HOP-62 NSCLC) | growth (NCI-H460 lung) | growth (HOP-92 NSCLC) | growth (NCI-H522 lung) | growth (A549/ATCC NSCLC) | growth (786-0 renal) | growth (COLO 205 colon) |
| --- | --- | --- | --- | --- | --- | --- | --- | --- | --- | --- |
| Clc1cc(N2CC2)nc(N2CC2)n1 | 56% | 81.4% | 103% | 63.9% | 23.6% | 68.4% | 67.2% | 62.3% | 76.1% |  |
| O=C(Nc1ccc([N+](=O)[O-])cc1)C(Cl)(Cl)Cl | 96.5% | 97.8% | 90.1% | 96.9% | 104% | 88% | 106% | 94% | 96.6% |  |
| CCN(CC)CCOC(=O)C(OC(C)C)(c1ccccc1)c1ccccc1 | 99.1% | 100% | 99.6% | 94.8% | 100% | 80.1% | 82.3% | 96.9% | 88.2% |  |
| CCOC(=O)[C@@H](C)C[C@H](Cc1ccccc1)NC(=O)c1csc([C@@H](C[C@H](C(C)C)N(C)C(=O)CNC(=O)[C@H]2CCCCN2C)OC(C)=O)n1 | 31.7% | 69.9% | 44.7% | 23.5% | 5.98% (active) | 47.5% | -12.8% (active) | 16.4% | 19.8% |  |
| COC(=O)[C@@H](C)C[C@H](Cc1cn(C)c2ccccc12)NC(=O)c1csc([C@@H](C[C@H](C(C)C)N(C)C(=O)[C@@H](NC(=O)[C@H]2CCCCN2C)C(C)C)OC(C)=O)n1 | 31.9% | 18% | 37.8% | 7.44% (active) | 7.12% (active) | 25.7% | -7.69% (active) | 15.3% | 6.49% (active) |  |
| COC(=O)[C@@H](C)C[C@H](Cc1ccccc1)NC(=O)c1csc([C@@H](C[C@H](C(C)C)N(C)C(=O)[C@H](C)NC(=O)[C@H]2CCCCN2C)OC(C)=O)n1 | 46% | 61% | 40.6% | 32.6% | 12% | 40.4% | 8.96% (active) | 46.6% | 35% |  |
| Nc1ccc2c(c1)Cc1cc(Br)ccc1-2 | 90.5% | 95.4% | 105% | 101% | 104% | 78% | 107% | 100% | 108% |  |
| COc1ccc(/C=C\c2cc(OC)c(OC)c(OC)c2)cc1NC(=O)/C=C/c1cc(OC)c(OC)c(OC)c1 | 25.7% | 46.8% | 55.1% | 45.5% | 55.2% | 55.5% | 34.3% | 56.6% | 39.9% |  |
| O=C1C(N2CC2)=C(N2CC2)C(=O)C(N2CC2)=C1N1CC1 | -70% (active) | -63.6% (active) | 3.77% (active) | -17% (active) | -30.9% (active) | 41.4% | -53.3% (active) | 6.45% (active) | -76.2% (active) |  |
| COc1ccc2c(c1)c(-c1nc(-c3c[nH]c4ncccc34)cs1)cn2CCCCN1CCCCC1 | 1.32% (active) | 39.6% | -20.2% (active) | -75.5% (active) | -69.8% (active) | 20.5% | -68.8% (active) | -65.9% (active) | -90% (active) |  |
| COc1cc(C=Nc2cccc(C(=O)O)c2)ccc1N(CCCl)CCCl | 103% | 92.7% | 100% | 118% | 75.4% | 101% | -3.21% (active) | 96.6% | 105% | 67.1% |
| Cc1c(NS(=O)(=O)c2ccccc2)ccc([N+](=O)[O-])c1Cl | 58.6% | 62.7% | 102% | 95.1% | 67% | -9.14% (active) | 55.7% | 58.6% | 41.1% | 109% |
| O=C1CC2(CC3(Cl)C(Cl)=C(Cl)C2(Cl)C3(Cl)Cl)C(=O)O1 (stereo not given) | 96.8% | 110% | 99.3% | 91.6% | 112% | 107% | 102% | 105% | 96.3% | 126% |
| CC1[C@H](C)OC(=O)CC(O)CC(O)CC(O)CCC(O)C(O)C[C@]2(O)CC(O)C(C(=O)O)C(CC(OC3O[C@H](C)[C@@H](O)[C@H](N)[C@@H]3O)/C=C/C=C/C=C/C=C/CC/C=C/C=C/[C@H](C)[C@H]1O)O2 (stereo not given in full) | 90.8% | 99.1% | 105% | 105% | 103% | 101% | 114% | 97.8% | 105% | 93.7% |
| O=C1N[C@@H]2[C@@H](O)[C@@H](O)[C@H](O)C[C@H]2c2cc3c(c(O)c21)OCO3 | -14.9% (active) | -38.3% (active) | -14.7% (active) | -18.9% (active) | -15.1% (active) | -19% (active) | -32.6% (active) | -8.4% (active) | -10.8% (active) | -38.2% (active) |
| Cc1ccc2c(C(C[N+](=O)[O-])c3cccs3)c(-c3ccccc3)[nH]c2c1 (stereo not given) | 38.4% | 46.4% | 54.7% | 26.2% | 11.3% | 25.5% | -3.71% (active) | 28.8% | 38.6% | 6.75% (active) |
| N#CC1(C#N)C(c2ccc(N(CCCl)CCCl)cc2)OC23CCCCC2C1(C#N)C(=N)O3 (stereo not given) | 61.5% | 9.15% (active) | 94.2% | 89.2% | 30.1% | 88.5% | 80.2% | 97.3% | 88.6% | 104% |
| C[CH2][Sn]([Cl])([Cl])[CH2]C.Oc1ccccc1C=NCCN=Cc1ccccc1O | 103% | 99.1% | 101% | 99.2% | 107% | 95.2% | 9.48% (active) | 96% | 116% | 116% |
| CC(=O)ONc1ccc([N+](=O)[O-])c(C(F)(F)F)c1 | 92.1% | 97.8% | 108% | 80% | 109% | 99.6% | 97.8% | 95.3% | 97.6% | 106% |
| C=CCCCCCCCCC(=O)[O-].C=CCCCCCCCCC(=O)[O-].[Zn+2] | 96.9% | 115% | 103% | 119% | 106% | 72.5% | 119% | 101% | 97.2% | 127% |
| COc1cc2c(=O)n(C3CCCCCCC3)c3c4cc[nH]c4ncc3c2cc1OC | 57.5% | 17.8% | 34.8% | 6.39% (active) | 13.6% | 46.2% | 48.8% | 25.4% | 31.2% | 58.5% |
| Nc1ccc(Cl)cc1 | 99.3% | 92.1% | 106% | 90.3% | 109% | 85.5% | 89.3% | 78.7% | 97.7% | 95.9% |
| CCOC(=S)S[C@H]1C[C@@H]2[C@H](CC[C@]3(C)C(=O)CC[C@@H]23)[C@@]2(C)CCC(=O)C=C12 | 101% | 106% | 102% | 112% | 105% | 117% | 95.6% | 107% | 102% | 115% |
| CC[C@H](C)[C@H](NC(=O)c1ccccn1)C(=O)N(C)[C@H](C[C@@H](OC(C)=O)c1nc(C(=O)N[C@@H](Cc2ccccc2)C[C@H](C)C(=O)OC)cs1)C(C)C | 28.3% | 25.4% | 58.2% | 26.9% | 9.13% (active) | 91.9% | -33.8% (active) | 32.2% | 30.4% | -21.2% (active) |
| O=C(CC1(O)C(=O)N(Cc2ccccc2)c2ccccc21)c1ccc(C(=O)NCC2CCC3(CC2)OOC2(CCCCC2)OO3)cc1 (stereo not given) | -72.2% (active) | -34.8% (active) | 65.2% | -48.2% (active) | -51.4% (active) | -72% (active) | -28% (active) | -53.6% (active) | -73.1% (active) | -52.9% (active) |
| C[N+](C)(C)Cc1cc(Cl)ccc1O | 97.7% | 98.6% | 87.3% | 101% | 110% | 93.2% | 80.6% | 94.6% | 100% | 107% |
